# The entries come from a sample that favours hits as a whole.
# EZH2 inh: blocks human EZH2/PRC2 H3K27 methylation; DELFIA TRF, 1 h; inhibition, % at 12.5 µM; Q15910; AID 651548; hit rate 0.35% among 57,000;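 active = mean inhibition of replicates at least 50% and every single replicate also reaching 50%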;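 also: dimethyl H3K27 on biotinylated H3 21-44 peptide detected by antibody; plate controls were median neutral control wells for no effect and median positive control wells for full effect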
# Target sequence (Q15910 whole entry, looked up): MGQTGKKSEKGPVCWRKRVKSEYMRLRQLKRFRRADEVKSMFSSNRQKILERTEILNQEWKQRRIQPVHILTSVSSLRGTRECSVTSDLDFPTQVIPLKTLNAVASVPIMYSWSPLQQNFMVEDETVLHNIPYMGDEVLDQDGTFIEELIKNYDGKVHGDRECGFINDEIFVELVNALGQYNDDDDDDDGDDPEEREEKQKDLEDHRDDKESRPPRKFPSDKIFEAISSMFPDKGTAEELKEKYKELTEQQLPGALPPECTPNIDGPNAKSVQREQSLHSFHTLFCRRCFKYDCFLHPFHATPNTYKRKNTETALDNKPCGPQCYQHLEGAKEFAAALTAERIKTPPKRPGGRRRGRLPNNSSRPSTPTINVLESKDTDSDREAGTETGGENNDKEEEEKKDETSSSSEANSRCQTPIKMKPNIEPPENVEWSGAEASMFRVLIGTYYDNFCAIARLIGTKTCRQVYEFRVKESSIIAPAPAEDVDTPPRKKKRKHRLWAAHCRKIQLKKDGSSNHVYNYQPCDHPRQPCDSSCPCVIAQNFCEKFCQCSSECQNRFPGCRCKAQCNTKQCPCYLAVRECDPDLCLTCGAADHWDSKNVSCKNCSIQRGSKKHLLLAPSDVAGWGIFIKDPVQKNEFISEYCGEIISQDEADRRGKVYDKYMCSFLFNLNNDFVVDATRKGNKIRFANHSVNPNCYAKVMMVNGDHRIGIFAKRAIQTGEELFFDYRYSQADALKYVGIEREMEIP
# An asterisk follows results filed as active.
SMILES,EZH2 inh
N#Cc1c(-c2ccco2)nc(SCC(=O)Nc2ccc(I)cc2)[nH]c1=O,54*
COc1ccc(C#Cc2ccc3c(c2)[C@]2(C(=O)N3)[C@H](c3ccccc3OCCO)N3[C@H](c4ccccc4)[C@H](c4ccccc4)OC(=O)[C@H]3[C@@H]2C(N)=O)cc1,-38
C[C@H](CO)N1C[C@H](C)[C@@H](CN(C)Cc2ccc(-c3ccccc3)cc2)Oc2ccc(NS(=O)(=O)c3cccs3)cc2C1=O,38
C[C@@H]1CN([C@@H](C)CO)C(=O)Cc2cc(N(C)C)ccc2O[C@H]1CN(C)Cc1ccc(Oc2ccccc2)cc1,-7
COc1ccc(C(C)C(=O)c2ccc(O)cc2O)cc1O (stereo not given),41
CC(C)(Sc1ccc(CCN(CCCCC2CCCCC2)C(=O)NC2CCCCC2)cc1)C(=O)O,86*
O=S(=O)(Nc1ncccn1)c1ccc(NC(=S)Nc2ccc3c(c2)CCC3)cc1,-4
COc1ccc(S(=O)(=O)Nc2cccc3c2O[C@@H](CN(C)Cc2ccc4c(c2)OCO4)[C@@H](C)CN([C@@H](C)CO)C3=O)cc1,-16
C[C@@H]1CN([C@@H](C)CO)C(=O)c2cc(C#CCN(C)C)cnc2O[C@H]1CN(C)Cc1ccncc1,0
C/C(=C/C(=O)O)CCC1C(C)CCC2C(C)(C=O)C(O)CCC12C (stereo not given),15
Cc1ccc(-c2ccc3c(c2)O[C@H](CN(C)Cc2ccc(C(=O)O)cc2)[C@@H](C)CN([C@H](C)CO)S3(=O)=O)cc1,50*
C[C@@H]1CC[C@]2(C)[C@H](CC[C@@H](O)[C@]2(C)O)[C@@]1(C)CC/C(=C/CO)CO,87*
Cc1ccc2c(CC(=O)NCc3ccco3)coc2c1C,-10
Brc1ccc2noc(-c3ccccc3)c2c1,63*
CCn1c(SCC(=O)c2cccc([N+](=O)[O-])c2)nnc1-c1ccco1,16
C[C@H](CO)N1C[C@H](C)[C@H](CN(C)Cc2cccc(O)c2)OCc2cn(nn2)CCCC1=O,-2
CCCCC/C=C\C/C=C\C/C=C\C/C=C\CCCCCC(=O)O,12
CO[C@@H]1CN(C)C(=O)c2cc(NC(=O)Nc3ccc(Cl)cc3)ccc2OC[C@H](C)N(C(=O)Nc2c(C)noc2C)C[C@H]1C,5
COc1cc(C2OC[C@@H]3[C@@H](c4cc(OC)c(O)c(OC)c4)OC[C@H]23)cc(OC)c1O (stereo not given in full),-27
C[C@H]1CN([C@@H](C)CO)C(=O)c2cccc(NC(=O)C3CCOCC3)c2O[C@H]1CN(C)C(=O)Nc1ccc(F)cc1,0
O=C(CCc1ccc(O)cc1)c1c(O)cc(O)cc1O[C@@H]1O[C@H](CO)[C@@H](O)[C@H](O)[C@H]1O,-4
C/C=C/[C@H](CC(=O)N1Cc2ccccc2C[C@H]1CO)[Si](C)(C)c1ccc(OC)cc1,57*
Cn1nnnc1SCC(=O)Nc1ccc2ccccc2c1,2
O=C(Nc1ccccc1)N[C@H]1CC[C@@H](CCn2cc(C3(O)CCCC3)nn2)O[C@@H]1CO,-20
COC(=O)CCCCCCC(=O)N/N=C/c1cccc(Oc2ccccc2)c1,56*
SMILES,EZH2 inh
O=C(COc1ccccc1)Nc1ccc2oc(-c3cccc(Cl)c3)nc2c1,1
C[C@H](CO)N1C[C@H](C)[C@H](CN(C)C(=O)Nc2cccc3ccccc23)OCCCC[C@H](C)Oc2ccc(N(C)C)cc2C1=O,-4
COc1ccc(CN(C)C[C@@H]2Oc3ccc(NS(=O)(=O)c4ccc(F)cc4)cc3C(=O)N([C@@H](C)CO)C[C@H]2C)cc1,7
CC1(OC(=O)/C=C/c2ccccc2)CC(O)C2C=COC(OC3OC(CO)C(O)C(O)C3O)C21 (stereo not given),12
Brc1ccc2nc(NCc3ccccn3)nc(-c3ccccc3)c2c1,28
COC(=O)CCCCCCC(=O)N/N=C/c1ccc(-c2ccccc2)c(F)c1,60*
COc1cc(/C=C/c2ccc(OC)cc2OC)cc(OC)c1,51*
CS(=O)(=O)N(CC(=O)Nc1ccc(Cl)c(Cl)c1)c1cc(Cl)cc(Cl)c1,5
CO[C@H]1CN(C)C(=O)c2cc(NS(C)(=O)=O)ccc2OC[C@H](C)N(C)C[C@@H]1C,-1
O=C1C[C@@H](c2ccccc2)Oc2cc(O)cc(O)c21,-14
Nc1cc(=O)[nH]c(SCC(=O)Nc2ccc(Br)cc2Cl)n1,-9
CC(=O)Nc1ccc(NC(=O)CN(c2ccc(Cl)c(C(F)(F)F)c2)S(C)(=O)=O)cc1,-27
CS(=O)(=O)N(CC(=O)Nc1cccc(Cl)c1)c1ccc(Br)cc1,3
C=C(C(=O)O[C@@H]1O[C@H](CO)[C@@H](O)[C@H](O)[C@H]1O)[C@@H]1CC[C@@]2(C)C[C@H](O)C[C@@](C)(O)C2C1 (stereo not given in full),64*
O=C(NO)c1cccc(C(=O)N/N=C/c2cc(Br)cc(Br)c2O)c1,-27
O=C(Nc1ccc(F)cc1)N[C@@H]1CC[C@H](CCn2cc(-c3ccc(F)cc3)nn2)O[C@@H]1CO,26
O=c1c(-c2ccc(O)cc2)coc2cc(O)cc(O)c12,13
